Reference: PubChem BioAssay (EPA / NIEHS)
Calls of active or inactive are those of the source. The calls were made as follows: active = hit-call score of the fitted dose curve at least 0.9, where 1 is the maximum; inactive = score below 0.9.

Legend:
Settings in all cases: mRNA level, 48 h; actives raise or lower the signal
[1] = read-out: Interleukin 6 (IL6), IL6 (gene 3569); experiment: LTEA_HepaRG_IL6: Life Technologies and Expression Analysis (LTEA) Assay for Interleukin 6 (IL6) using HepaRG (AID 2283509)
In short: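 Differentiated human HepaRG cells, plated 48 h then switched to serum-free induction medium, were exposed in duplicate for 48 h to eight half-log concentrations up to 100 uM in 0.5% DMSO. IL6 mRNA measured by qRT-PCR, normalized to ACTB/GAPDH/POLR2A.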

[2] = read-out: Interleukin 6 Receptor (IL6R), IL6R (gene 3570); experiment: LTEA_HepaRG_IL6R: Life Technologies and Expression Analysis (LTEA) Assay for Interleukin 6 Receptor (IL6R) using HepaRG (AID 2283510);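 as to AC50: TaqMan qRT-PCR signal normalized to ACTB GAPDH and POLR2A housekeeping genes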
In short: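 Differentiated HepaRG cells, plated 48 h, then exposed in duplicate for 48 h in serum-free induction medium to 8 half-log concentrations (top 100 uM, 0.5% DMSO). IL6R mRNA measured by TaqMan qRT-PCR, normalized to ACTB/GAPDH/POLR2A; bidirectional fit vs DMSO.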

[3] = read-out: Potassium channel subfamily K member 1 (KCNK1), KCNK1 (gene 3775); experiment: LTEA_HepaRG_KCNK1: Life Technologies and Expression Analysis (LTEA) Assay for Potassium channel subfamily K member 1 (KCNK1) using HepaRG (AID 2283511)
In short: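 Differentiated human HepaRG cells in serum-free induction medium were exposed in duplicate for 48 h to 8 half-log concentrations up to 100 uM in 0.5% DMSO. KCNK1 mRNA was measured by TaqMan qRT-PCR, normalized to ACTB, GAPDH and POLR2A, and fitted bidirectionally versus DMSO.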

[4] = read-out: Keratin 19 (KRT19), KRT19 (gene 3880); experiment: LTEA_HepaRG_KRT19: Life Technologies and Expression Analysis (LTEA) Assay for Keratin 19 (KRT19) using HepaRG (AID 2283512)
In short: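 Gene-expression endpoint in the human liver line HepaRG after 48 h exposure to up to 100 uM test chemical with 0.5% DMSO vehicle; KRT19 mRNA by qRT-PCR, analyzed bidirectionally versus DMSO.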

[5] = read-out: JUN Transcription Factor, JUN (gene 3725); experiment: LTEA_HepaRG_JUN: Life Technologies and Expression Analysis (LTEA) Assay for JUN Transcription Factor using HepaRG (AID 2283513)
In short: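 HepaRG cells, 48 h post-plating, exposed 48 h in serum-free induction medium to 8-point half-log series (top 100 uM, 0.5% DMSO), duplicate; mRNA by qRT-PCR (TaqMan, Fluidigm), normalized to ACTB/GAPDH/POLR2A; bidirectional fit vs DMSO.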

[6] = read-out: Lipase C (LIPC), LIPC (gene 3990); experiment: LTEA_HepaRG_LIPC: Life Technologies and Expression Analysis (LTEA) Assay for Lipase C (LIPC) using HepaRG (AID 2283514)
In short: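 Differentiated human HepaRG cells in serum-free induction medium were exposed in duplicate for 48 h to eight concentrations (top 100 uM, half-log steps, 0.5% DMSO). LIPC mRNA was quantified by TaqMan qRT-PCR, normalized to ACTB, GAPDH and POLR2A, with bidirectional fitting versus DMSO.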

[7] = read-out: MicroRNA 122 (MIR122), gene 406906; experiment: LTEA_HepaRG_MIR122: Life Technologies and Expression Analysis (LTEA) Assay for MicroRNA 122 (MIR122) using HepaRG (AID 2283516); also: the transcript read is the microRNA miR-122
In short: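 Differentiated human HepaRG cells in serum-free induction medium exposed 48 h to 8 half-log concentrations from 100 uM in 0.5% DMSO, duplicate. MIR122 quantified by Fluidigm TaqMan qRT-PCR, normalised to ACTB, GAPDH, POLR2A; fold change fitted bidirectionally versus DMSO.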

[8] = read-out: matrix metalloproteinase-10 (MMP10), MMP10 (gene 4319); experiment: LTEA_HepaRG_MMP10: Life Technologies and Expression Analysis (LTEA) Assay for matrix metalloproteinase-10 (MMP10) using HepaRG (AID 2283517)
In short: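 HepaRG, collagen I, ~100,000 cells/well; serum-free induction medium; 48 h exposure, duplicate, 8-pt half-log to 100 uM, 0.5% DMSO. Readout: TaqMan qRT-PCR, normalized to ACTB/GAPDH/POLR2A; bidirectional fit vs DMSO.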

MYC, MYC (gene 4609) = experiment: LTEA_HepaRG_MYC: Life Technologies and Expression Analysis (LTEA) Assay for MYC using HepaRG (AID 2283518)
In short: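 Cells are thawed, plated and cultured 48 h, then treated for 48 h with test chemicals (eight half-log concentrations from 100 uM, 0.5% DMSO vehicle). RNA is isolated and MYC expression quantified by qRT-PCR against three housekeeping genes.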

[9] = read-out: matrix metalloproteinase-3 (MMP3), MMP3 (gene 4314); experiment: LTEA_HepaRG_MMP3: Life Technologies and Expression Analysis (LTEA) Assay for matrix metalloproteinase-3 (MMP3) using HepaRG (AID 2283519)
In short: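 Differentiated human HepaRG cells, plated 48 h on collagen I, were exposed in duplicate for 48 h in serum-free induction medium to eight half-log concentrations up to 100 uM in 0.5% DMSO. MMP3 mRNA was quantified by TaqMan qRT-PCR, normalised to ACTB, GAPDH and POLR2A.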

Compound	outcome [1]	outcome [2]	outcome [3]	outcome [4]	outcome [5]	outcome [6]	outcome [7]	outcome [8]	outcome (MYC, MYC (gene 4609))	outcome [9]	AC50 [4]	AC50 [1]	AC50 [5]	AC50 [2]
OCCN(CCO)CCO	inactive	inactive	inactive	inactive	inactive	inactive	inactive	inactive	inactive	inactive	–	–	–	–
Clc1cccc(Cl)c1	inactive	inactive	inactive	inactive	inactive	inactive	inactive	inactive	inactive	inactive	–	–	–	–
CC(C)(C)c1ccccc1O	inactive	inactive	inactive	inactive	inactive	inactive	inactive	inactive	inactive	inactive	–	–	–	–
Oc1cc(Cl)c(Cl)cc1Cl	inactive	inactive	inactive	–	inactive	inactive	inactive	inactive	inactive	inactive	50 µM (active)	–	–	–
CN(C)C(=S)S	inactive	inactive	inactive	inactive	inactive	inactive	inactive	inactive	inactive	inactive	–	–	–	–
O=C(O)C1(c2ccc3c(c2)OC[C@H](Cc2ccc(-c4ccccc4)cc2)[C@H]3O)CCCC1	–	inactive	inactive	inactive	–	inactive	inactive	inactive	inactive	inactive	–	78.4 µM (active)	88.4 µM (active)	–
Oc1c(Cl)cc(Cl)cc1Cl	inactive	inactive	inactive	inactive	inactive	inactive	inactive	inactive	inactive	inactive	–	–	–	–
N#Cc1cccnc1	inactive	inactive	inactive	inactive	inactive	inactive	inactive	inactive	inactive	inactive	–	–	–	–
CCCCCCCCCCCCc1cccc(S(=O)(=O)O)c1	inactive	inactive	inactive	–	inactive	inactive	inactive	inactive	inactive	inactive	76.1 µM (active)	–	–	–
COc1ccccc1N	inactive	inactive	inactive	inactive	inactive	inactive	inactive	inactive	inactive	inactive	–	–	–	–
CC(C)O.CC(C)O.OCCN(CCO)CCO.OCCN(CCO)CCO.[Ti]	inactive	inactive	inactive	inactive	inactive	inactive	inactive	inactive	inactive	inactive	–	–	–	–
O=C(N[C@H]1CN2CCC1CC2)c1ccc2c(c1)OCCO2	inactive	–	inactive	inactive	inactive	inactive	inactive	inactive	inactive	inactive	–	–	–	12.2 µM (active)
Clc1cccc(Cl)c1Cl	inactive	–	inactive	inactive	inactive	inactive	inactive	inactive	inactive	inactive	–	–	–	–
Cc1cc(C)cc(C)c1	inactive	inactive	inactive	inactive	inactive	inactive	inactive	inactive	inactive	inactive	–	–	–	–
